Measured values taken from PubChem BioAssay AID1159580 (chemical genetic matrix, 2015).
Hit rate of the full screen: of about 5,500 compounds, about 2,000 (36%) were called active. Roughly 18% stayed inconclusive and do not appear here. Cut-off read from the data, not from the text of the source: active = normalized growth mostly below about 0.91 (no sharp cut-off); inconclusive = no clear call, values can overlap the other calls; inactive = mostly above about 0.92. The list shows a part of the results.

Test: chemical genetic growth profiling, strain panel (AID 1159580);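 note: tested at 20 µM; growth read once vehicle control cultures reached saturation at 30 °C; 1 = growth at the plate median or of vehicle wells; lower values mean less growth of the strain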
Settings: growth OD
[1] = S. cerevisiae deletion strains, locus YDL101C, strain DUN1, active compounds read low
[2] = S. cerevisiae deletion strains, locus YHR030C, strain SLT2, active compounds read low

Measured: normalized growth

Cc1onc(NC(=O)NC(=O)c2c(F)cccc2Cl)c1Br
inactive: S. cerevisiae deletion strains, locus YAL013W, strain DEP1, active compounds read low 1 | S. cerevisiae deletion strains, locus YBR229C, strain ROT2, active compounds read low 0.996 | S. cerevisiae deletion strains, locus YCL061C, strain MRC1, active compounds read low 1.03 | [1] 1.04 | S. cerevisiae deletion strains, locus YDR150W, strain NUM1, active compounds read low 1.01 | S. cerevisiae deletion strains, locus YEL061C, strain CIN8, active compounds read low 0.973 | S. cerevisiae deletion strains, locus YGR078C, strain PAC10, active compounds read low 1.01 | [2] 0.96 | S. cerevisiae deletion strains, locus YHR087W, strain rtc3, active compounds read low 0.971 | S. cerevisiae deletion strains, locus YJR043C, strain POL32, active compounds read low 1.01 | S. cerevisiae deletion strains, locus YJR075W, strain HOC1, active compounds read low 1.01 | S. cerevisiae deletion strains, locus YLR039C, strain RIC1, active compounds read low 1 | S. cerevisiae deletion strains, locus YLR058C, strain SHM2 (second series), active compounds read low 1 | S. cerevisiae deletion strains, locus YLR085C, strain ARP6, active compounds read low 0.986 | S. cerevisiae deletion strains, locus YLR262C, strain YPT6, active compounds read low 0.988 | S. cerevisiae deletion strains, locus YML094W, strain GIM5, active compounds read low 0.973 | S. cerevisiae deletion strains, locus YMR219W, strain ESC1, active compounds read low 0.998 | S. cerevisiae deletion strains, locus YMR263W, strain SAP30, active compounds read low 1.01 | S. cerevisiae deletion strains, locus YNL153C, strain GIM3, active compounds read low 1.02 | S. cerevisiae deletion strains, locus YNL298W, strain CLA4 (second series), active compounds read low 1.01 | S. cerevisiae deletion strains, locus YNL322C, strain KRE1, active compounds read low 1 | S. cerevisiae deletion strains, locus YNR030W, strain Alg12, active compounds read low 0.981 | S. cerevisiae deletion strains, locus YOL006C, strain TOP1, active compounds read low 1 | S. cerevisiae deletion strains, locus YPL055C, strain LGE1, active compounds read low 0.964 | S. cerevisiae deletion strains, locus YPL241C, strain CIN2, active compounds read low 1 | S. cerevisiae deletion strains, locus YPR135W, strain CTF4, active compounds read low 0.977 | S. cerevisiae strains, strain wild type, active compounds read low 1

O=C(NC(=O)c1c(F)cccc1Cl)OCc1ccc(Cl)cc1Cl
active: [2] 0.63 | S. cerevisiae deletion strains, locus YLR113W, strain HOG1, active compounds read low 0.71 | S. cerevisiae deletion strains, locus YPL256C, strain CLN2, active compounds read low 0.711
inactive: S. cerevisiae deletion strains, locus YAR019C, strain CDC15, active compounds read low 0.987 | S. cerevisiae deletion strains, locus YBL105C, strain PKC1, active compounds read low 0.981 | S. cerevisiae deletion strains, locus YBR135W, strain CKS1, active compounds read low 0.975 | S. cerevisiae deletion strains, locus YBR136W, strain MEC1, active compounds read low 0.984 | S. cerevisiae deletion strains, locus YBR160W, strain CDC28, active compounds read low 0.976 | S. cerevisiae deletion strains, locus YDL017W, strain CDC7, active compounds read low 0.99 | S. cerevisiae deletion strains, locus YDL028C, strain MPS1, active compounds read low 0.978 | [1] 0.989 | S. cerevisiae deletion strains, locus YDL108W, strain KIN28, active compounds read low 0.976 | S. cerevisiae deletion strains, locus YDL132W, strain cdc53, active compounds read low 0.984 | S. cerevisiae deletion strains, locus YDL214C, strain PRR2, active compounds read low 0.879 | S. cerevisiae deletion strains, locus YDR052C, strain DBF4, active compounds read low 0.978 | S. cerevisiae deletion strains, locus YDR054C, strain cdc34, active compounds read low 0.979 | S. cerevisiae deletion strains, locus YDR226W, strain ADK1, active compounds read low 0.983 | S. cerevisiae deletion strains, locus YDR477W, strain SNF1, active compounds read low 0.915 | S. cerevisiae deletion strains, locus YER123W, strain YCK3, active compounds read low 0.848 | S. cerevisiae deletion strains, locus YER133W, strain GLC7, active compounds read low 0.893 | S. cerevisiae deletion strains, locus YFL009W, strain cdc4, active compounds read low 0.985 | S. cerevisiae deletion strains, locus YFL029C, strain CAK1, active compounds read low 0.987 | S. cerevisiae deletion strains, locus YFR003C, strain YPI1, active compounds read low 0.98 | S. cerevisiae deletion strains, locus YFR019W, strain FAB1, active compounds read low 0.941 | S. cerevisiae deletion strains, locus YFR028C, strain CDC14, active compounds read low 0.988 | S. cerevisiae deletion strains, locus YGR040W, strain KSS1, active compounds read low 0.9 | S. cerevisiae deletion strains, locus YGR052W, strain FMP48, active compounds read low 0.9 | S. cerevisiae deletion strains, locus YGR092W, strain DBF2, active compounds read low 0.831 | S. cerevisiae deletion strains, locus YHR079C, strain IRE1, active compounds read low 0.873 | S. cerevisiae deletion strains, locus YHR082C, strain KSP1, active compounds read low 0.95 | S. cerevisiae deletion strains, locus YHR205W, strain SCH9, active compounds read low 0.731 | S. cerevisiae deletion strains, locus YIL147C, strain SLN1, active compounds read low 0.986 | S. cerevisiae deletion strains, locus YJL095W, strain BCK1, active compounds read low 0.845 | S. cerevisiae deletion strains, locus YJL128C, strain PBS2, active compounds read low 0.927 | S. cerevisiae deletion strains, locus YJL157C, strain FAR1, active compounds read low 0.878 | S. cerevisiae deletion strains, locus YJR016C, strain ILV3, active compounds read low 0.974 | S. cerevisiae deletion strains, locus YJR066W, strain TOR1 (second series), active compounds read low 0.869 | S. cerevisiae deletion strains, locus YJR066W, strain TOR1, active compounds read low 0.884 | S. cerevisiae deletion strains, locus YKL048C, strain ELM1, active compounds read low 0.905 | S. cerevisiae deletion strains, locus YKL067W, strain YNK1, active compounds read low 0.9 | S. cerevisiae deletion strains, locus YKL101W, strain HSL1, active compounds read low 0.863 | S. cerevisiae deletion strains, locus YKL193C, strain SDS22, active compounds read low 0.985 | S. cerevisiae deletion strains, locus YKL203C, strain TOR2, active compounds read low 0.914 | S. cerevisiae deletion strains, locus YLR133W, strain CKI1, active compounds read low 0.876 | S. cerevisiae deletion strains, locus YLR403W, strain SFP1, active compounds read low 0.854 | S. cerevisiae deletion strains, locus YML070W, strain DAK1, active compounds read low 0.858 | S. cerevisiae deletion strains, locus YMR001C, strain CDC5, active compounds read low 0.985 | S. cerevisiae deletion strains, locus YMR205C, strain PFK2 (second series), active compounds read low 0.906 | S. cerevisiae deletion strains, locus YMR277W, strain FCP1, active compounds read low 0.98 | S. cerevisiae deletion strains, locus YNL006W, strain LST8, active compounds read low 0.983 | S. cerevisiae deletion strains, locus YNL020C, strain ARK1, active compounds read low 0.818 | S. cerevisiae deletion strains, locus YNL161W, strain CBK1, active compounds read low 0.974 | S. cerevisiae deletion strains, locus YNL183C, strain NPR1, active compounds read low 0.875 | S. cerevisiae deletion strains, locus YNL207W, strain RIO2, active compounds read low 0.966 | S. cerevisiae deletion strains, locus YNL222W, strain SSU72, active compounds read low 0.978 | S. cerevisiae deletion strains, locus YNL307C, strain MCK1 (second series), active compounds read low 0.828 | S. cerevisiae deletion strains, locus YOL078W, strain AVO1, active compounds read low 0.983 | S. cerevisiae deletion strains, locus YOL136C, strain PFK27, active compounds read low 0.851 | S. cerevisiae deletion strains, locus YOR061W, strain CKA2, active compounds read low 0.899 | S. cerevisiae deletion strains, locus YOR119C, strain RIO1, active compounds read low 0.961 | S. cerevisiae deletion strains, locus YOR231W, strain MKK1, active compounds read low 0.835 | S. cerevisiae deletion strains, locus YOR329C, strain SCD5, active compounds read low 0.978 | S. cerevisiae deletion strains, locus YPL031C, strain PHO85, active compounds read low 0.887 | S. cerevisiae deletion strains, locus YPL153C, strain RAD53, active compounds read low 0.914 | S. cerevisiae deletion strains, locus YPL204W, strain HRR25, active compounds read low 0.867 | S. cerevisiae deletion strains, locus YPL209C, strain IPL1, active compounds read low 0.979 | S. cerevisiae deletion strains, locus YPR025C, strain CCL1, active compounds read low 0.976 | S. cerevisiae deletion strains, locus YPR106W, strain ISR1, active compounds read low 0.966 | S. cerevisiae deletion strains, locus YPR111W, strain DBF20, active compounds read low 0.949 | S. cerevisiae deletion strains, strain NNK1, active compounds read low 0.977 | S. cerevisiae deletion strains, strain TSCII, active compounds read low 0.979
